# Measurements taken from the supplement of paper PMC11732987, “Enantioselective OTUD7B fragment discovery through chemoproteomics screening and high-throughput optimisation” (Communications Chemistry, 2025).
# Unmarked numbers belong to inactive results.
# Assays:
# Assay in all cases: log2 ratio of Biotin-Ahx-Ub-VS probe labelling (fragment/DMSO); higher = less target engagement (more negative = stronger competition), active = hit call of the paper (q ≤ 0.05, log2 ratio ≤ -1)
# Conditions in all cases: compound concentration: 200 uM; treatment time: 3 h
# USP19 = target: T1, USP19 (UniProt O94966)
# T1 sequence (whole entry): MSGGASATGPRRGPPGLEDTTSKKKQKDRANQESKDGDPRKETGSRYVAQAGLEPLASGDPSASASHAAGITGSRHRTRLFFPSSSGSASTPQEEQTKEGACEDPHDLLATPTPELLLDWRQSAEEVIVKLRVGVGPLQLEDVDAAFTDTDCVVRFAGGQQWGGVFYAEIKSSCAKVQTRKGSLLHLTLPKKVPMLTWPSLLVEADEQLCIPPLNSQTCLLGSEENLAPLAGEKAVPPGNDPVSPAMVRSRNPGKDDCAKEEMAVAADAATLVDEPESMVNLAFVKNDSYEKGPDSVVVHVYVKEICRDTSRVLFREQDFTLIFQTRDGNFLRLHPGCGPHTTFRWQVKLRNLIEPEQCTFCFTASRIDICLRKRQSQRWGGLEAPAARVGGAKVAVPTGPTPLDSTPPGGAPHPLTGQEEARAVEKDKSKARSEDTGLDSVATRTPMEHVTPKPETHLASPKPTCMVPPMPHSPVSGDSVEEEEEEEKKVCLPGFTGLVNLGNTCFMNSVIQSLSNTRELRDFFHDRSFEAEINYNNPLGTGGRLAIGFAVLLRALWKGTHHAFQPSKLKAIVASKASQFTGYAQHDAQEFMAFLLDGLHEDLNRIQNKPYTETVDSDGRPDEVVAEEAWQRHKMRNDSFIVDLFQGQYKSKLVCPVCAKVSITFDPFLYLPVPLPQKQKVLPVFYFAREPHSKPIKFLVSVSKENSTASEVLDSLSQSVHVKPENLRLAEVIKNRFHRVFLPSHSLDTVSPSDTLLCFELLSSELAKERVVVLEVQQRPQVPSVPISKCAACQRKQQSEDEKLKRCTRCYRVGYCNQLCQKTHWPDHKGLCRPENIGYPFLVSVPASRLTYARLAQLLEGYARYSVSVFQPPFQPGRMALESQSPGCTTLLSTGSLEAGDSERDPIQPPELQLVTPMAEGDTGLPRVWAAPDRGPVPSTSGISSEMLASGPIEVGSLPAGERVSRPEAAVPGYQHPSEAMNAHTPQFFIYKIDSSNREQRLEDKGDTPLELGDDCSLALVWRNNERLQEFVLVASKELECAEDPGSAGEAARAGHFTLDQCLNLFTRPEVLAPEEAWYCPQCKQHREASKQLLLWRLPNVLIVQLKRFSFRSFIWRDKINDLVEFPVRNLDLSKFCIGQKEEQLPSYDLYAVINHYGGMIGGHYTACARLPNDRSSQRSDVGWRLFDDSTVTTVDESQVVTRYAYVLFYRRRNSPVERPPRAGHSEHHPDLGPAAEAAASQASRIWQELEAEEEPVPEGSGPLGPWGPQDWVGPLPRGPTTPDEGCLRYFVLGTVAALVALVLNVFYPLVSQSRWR
# Outline: (§1)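 Labelling with Biotin-Ahx-Ub-VS (0.5 µM final, 1 h) followed a 3 h triplicate treatment of HEK293T lysate (495 µg per sample, Tris/CHAPS/IGEPAL buffer with protease inhibitors) with fragment at 200 µM or vehicle. Labelled DUBs were NeutrAvidin-enriched, digested with LysC and trypsin, and run by diaPASEF LC-MS/MS. The values, average log2 fragment/vehicle ratios by unpaired t-test, come from global-median-normalised Spectronaut label-free quantities. Proteins with ≥2 unique peptides were used.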
# USP22 = target: T2, USP22 (UniProt Q9UPT9)
# T2 sequence (whole entry): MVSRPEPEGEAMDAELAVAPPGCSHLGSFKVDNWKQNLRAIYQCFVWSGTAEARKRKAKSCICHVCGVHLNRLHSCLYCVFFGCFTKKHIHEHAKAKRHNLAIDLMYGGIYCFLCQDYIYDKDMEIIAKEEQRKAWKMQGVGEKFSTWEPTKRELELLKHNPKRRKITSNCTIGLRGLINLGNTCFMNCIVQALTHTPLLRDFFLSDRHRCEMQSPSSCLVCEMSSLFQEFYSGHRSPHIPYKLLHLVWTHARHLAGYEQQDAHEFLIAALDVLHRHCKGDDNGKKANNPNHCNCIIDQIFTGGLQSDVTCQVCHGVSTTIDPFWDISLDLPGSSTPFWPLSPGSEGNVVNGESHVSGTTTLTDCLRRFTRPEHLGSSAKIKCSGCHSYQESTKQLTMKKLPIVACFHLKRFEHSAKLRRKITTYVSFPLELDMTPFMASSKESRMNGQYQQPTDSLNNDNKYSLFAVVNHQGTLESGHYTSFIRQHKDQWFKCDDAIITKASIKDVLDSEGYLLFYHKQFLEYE
# Outline: as §1
# USP24 = USP24 (UniProt Q9UPU5)
# USP24, sequence (Q9UPU5 whole entry): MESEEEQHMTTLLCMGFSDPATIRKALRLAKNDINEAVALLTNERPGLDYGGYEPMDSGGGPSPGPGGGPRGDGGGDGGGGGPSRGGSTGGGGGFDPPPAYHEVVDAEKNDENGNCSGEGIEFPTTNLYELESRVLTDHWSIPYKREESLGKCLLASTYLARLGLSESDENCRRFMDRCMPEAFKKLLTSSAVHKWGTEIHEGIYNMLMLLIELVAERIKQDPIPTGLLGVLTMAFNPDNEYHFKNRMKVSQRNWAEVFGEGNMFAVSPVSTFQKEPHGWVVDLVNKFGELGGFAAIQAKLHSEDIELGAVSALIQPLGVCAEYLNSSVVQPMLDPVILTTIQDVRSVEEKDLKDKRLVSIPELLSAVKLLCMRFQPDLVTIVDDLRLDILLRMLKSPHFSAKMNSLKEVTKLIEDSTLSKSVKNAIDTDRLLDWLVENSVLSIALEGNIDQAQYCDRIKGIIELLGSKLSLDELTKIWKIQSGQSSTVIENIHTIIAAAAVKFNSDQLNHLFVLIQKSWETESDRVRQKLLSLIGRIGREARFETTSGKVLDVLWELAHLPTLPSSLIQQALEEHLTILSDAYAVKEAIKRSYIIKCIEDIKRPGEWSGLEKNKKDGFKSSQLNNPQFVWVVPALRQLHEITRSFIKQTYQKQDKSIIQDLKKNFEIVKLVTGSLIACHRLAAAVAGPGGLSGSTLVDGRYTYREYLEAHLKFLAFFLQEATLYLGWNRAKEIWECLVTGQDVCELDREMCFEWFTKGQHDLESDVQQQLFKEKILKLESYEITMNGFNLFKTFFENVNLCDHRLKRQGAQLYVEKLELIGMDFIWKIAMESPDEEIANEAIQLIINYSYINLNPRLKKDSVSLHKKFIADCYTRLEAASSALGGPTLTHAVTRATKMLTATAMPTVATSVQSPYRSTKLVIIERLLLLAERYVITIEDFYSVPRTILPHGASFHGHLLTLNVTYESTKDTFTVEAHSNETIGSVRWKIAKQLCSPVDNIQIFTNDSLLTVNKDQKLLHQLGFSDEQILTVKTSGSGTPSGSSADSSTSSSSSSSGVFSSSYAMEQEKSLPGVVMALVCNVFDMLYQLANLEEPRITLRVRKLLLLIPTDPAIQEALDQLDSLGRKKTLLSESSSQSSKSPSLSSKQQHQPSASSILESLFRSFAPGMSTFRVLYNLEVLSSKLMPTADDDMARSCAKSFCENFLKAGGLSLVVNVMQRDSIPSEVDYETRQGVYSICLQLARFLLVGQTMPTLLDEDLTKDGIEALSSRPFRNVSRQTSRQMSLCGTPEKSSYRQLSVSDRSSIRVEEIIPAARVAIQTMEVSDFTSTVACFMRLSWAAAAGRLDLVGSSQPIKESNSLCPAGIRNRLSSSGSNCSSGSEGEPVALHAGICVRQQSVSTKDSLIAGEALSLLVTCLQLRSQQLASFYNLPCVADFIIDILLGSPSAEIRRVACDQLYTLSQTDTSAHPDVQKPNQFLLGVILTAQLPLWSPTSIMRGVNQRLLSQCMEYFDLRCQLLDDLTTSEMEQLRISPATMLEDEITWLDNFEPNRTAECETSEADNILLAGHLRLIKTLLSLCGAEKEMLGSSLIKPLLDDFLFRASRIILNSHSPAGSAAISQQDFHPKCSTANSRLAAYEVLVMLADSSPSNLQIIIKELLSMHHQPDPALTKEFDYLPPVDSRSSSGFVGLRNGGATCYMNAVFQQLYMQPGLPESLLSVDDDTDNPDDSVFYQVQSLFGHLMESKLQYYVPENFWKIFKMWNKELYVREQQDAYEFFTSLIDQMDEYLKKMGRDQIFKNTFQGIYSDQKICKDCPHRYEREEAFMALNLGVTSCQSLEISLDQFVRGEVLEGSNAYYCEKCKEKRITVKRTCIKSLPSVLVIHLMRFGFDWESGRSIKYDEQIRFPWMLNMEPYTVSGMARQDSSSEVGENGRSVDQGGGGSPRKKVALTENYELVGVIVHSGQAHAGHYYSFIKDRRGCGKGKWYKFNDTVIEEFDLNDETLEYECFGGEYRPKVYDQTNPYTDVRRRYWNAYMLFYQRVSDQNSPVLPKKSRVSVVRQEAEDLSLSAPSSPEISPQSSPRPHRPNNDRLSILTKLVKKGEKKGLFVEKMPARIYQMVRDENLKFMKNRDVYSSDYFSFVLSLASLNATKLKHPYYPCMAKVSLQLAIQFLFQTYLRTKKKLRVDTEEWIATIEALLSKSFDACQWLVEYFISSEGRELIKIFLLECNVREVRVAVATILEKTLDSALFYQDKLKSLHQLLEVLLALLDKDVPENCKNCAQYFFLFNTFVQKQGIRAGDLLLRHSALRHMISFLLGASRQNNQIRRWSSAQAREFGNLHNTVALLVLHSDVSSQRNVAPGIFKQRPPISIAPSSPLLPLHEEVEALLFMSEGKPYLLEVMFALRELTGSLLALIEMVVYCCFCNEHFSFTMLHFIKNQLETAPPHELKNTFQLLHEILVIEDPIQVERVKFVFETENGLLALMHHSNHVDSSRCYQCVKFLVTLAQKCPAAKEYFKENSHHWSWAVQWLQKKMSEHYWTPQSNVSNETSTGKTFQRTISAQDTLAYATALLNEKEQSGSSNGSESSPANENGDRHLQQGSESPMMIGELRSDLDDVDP
# Outline: as §1
# USP25 = target: T3, USP25 (UniProt Q9UHP3)
# T3 sequence (whole entry): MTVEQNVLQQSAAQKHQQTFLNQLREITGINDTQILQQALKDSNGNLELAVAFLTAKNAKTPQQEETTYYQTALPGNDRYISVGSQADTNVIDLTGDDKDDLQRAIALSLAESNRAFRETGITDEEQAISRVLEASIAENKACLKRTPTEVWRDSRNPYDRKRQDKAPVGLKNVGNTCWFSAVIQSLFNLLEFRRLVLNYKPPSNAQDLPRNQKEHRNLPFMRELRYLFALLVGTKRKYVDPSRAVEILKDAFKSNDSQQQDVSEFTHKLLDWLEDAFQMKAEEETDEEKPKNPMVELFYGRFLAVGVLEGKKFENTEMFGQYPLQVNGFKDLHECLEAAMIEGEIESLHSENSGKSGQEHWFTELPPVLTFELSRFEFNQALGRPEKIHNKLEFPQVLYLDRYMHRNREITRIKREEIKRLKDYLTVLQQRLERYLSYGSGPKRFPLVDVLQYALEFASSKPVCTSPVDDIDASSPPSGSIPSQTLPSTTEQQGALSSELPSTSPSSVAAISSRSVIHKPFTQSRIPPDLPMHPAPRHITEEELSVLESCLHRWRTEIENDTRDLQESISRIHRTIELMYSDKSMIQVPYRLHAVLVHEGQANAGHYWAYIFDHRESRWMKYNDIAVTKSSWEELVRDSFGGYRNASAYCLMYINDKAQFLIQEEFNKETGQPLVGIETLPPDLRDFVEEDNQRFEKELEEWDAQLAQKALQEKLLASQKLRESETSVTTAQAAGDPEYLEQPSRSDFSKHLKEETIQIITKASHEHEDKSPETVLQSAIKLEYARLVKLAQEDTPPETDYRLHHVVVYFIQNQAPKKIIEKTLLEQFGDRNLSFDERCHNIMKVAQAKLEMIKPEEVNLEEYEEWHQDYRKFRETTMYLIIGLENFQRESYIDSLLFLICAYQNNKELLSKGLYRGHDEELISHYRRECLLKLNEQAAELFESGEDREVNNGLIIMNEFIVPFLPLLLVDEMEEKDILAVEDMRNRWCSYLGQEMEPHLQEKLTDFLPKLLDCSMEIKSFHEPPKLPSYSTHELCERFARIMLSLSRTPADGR
# Outline: as §1
# USP28 = target: T4, USP28 (UniProt Q96RU2)
# T4 sequence (whole entry): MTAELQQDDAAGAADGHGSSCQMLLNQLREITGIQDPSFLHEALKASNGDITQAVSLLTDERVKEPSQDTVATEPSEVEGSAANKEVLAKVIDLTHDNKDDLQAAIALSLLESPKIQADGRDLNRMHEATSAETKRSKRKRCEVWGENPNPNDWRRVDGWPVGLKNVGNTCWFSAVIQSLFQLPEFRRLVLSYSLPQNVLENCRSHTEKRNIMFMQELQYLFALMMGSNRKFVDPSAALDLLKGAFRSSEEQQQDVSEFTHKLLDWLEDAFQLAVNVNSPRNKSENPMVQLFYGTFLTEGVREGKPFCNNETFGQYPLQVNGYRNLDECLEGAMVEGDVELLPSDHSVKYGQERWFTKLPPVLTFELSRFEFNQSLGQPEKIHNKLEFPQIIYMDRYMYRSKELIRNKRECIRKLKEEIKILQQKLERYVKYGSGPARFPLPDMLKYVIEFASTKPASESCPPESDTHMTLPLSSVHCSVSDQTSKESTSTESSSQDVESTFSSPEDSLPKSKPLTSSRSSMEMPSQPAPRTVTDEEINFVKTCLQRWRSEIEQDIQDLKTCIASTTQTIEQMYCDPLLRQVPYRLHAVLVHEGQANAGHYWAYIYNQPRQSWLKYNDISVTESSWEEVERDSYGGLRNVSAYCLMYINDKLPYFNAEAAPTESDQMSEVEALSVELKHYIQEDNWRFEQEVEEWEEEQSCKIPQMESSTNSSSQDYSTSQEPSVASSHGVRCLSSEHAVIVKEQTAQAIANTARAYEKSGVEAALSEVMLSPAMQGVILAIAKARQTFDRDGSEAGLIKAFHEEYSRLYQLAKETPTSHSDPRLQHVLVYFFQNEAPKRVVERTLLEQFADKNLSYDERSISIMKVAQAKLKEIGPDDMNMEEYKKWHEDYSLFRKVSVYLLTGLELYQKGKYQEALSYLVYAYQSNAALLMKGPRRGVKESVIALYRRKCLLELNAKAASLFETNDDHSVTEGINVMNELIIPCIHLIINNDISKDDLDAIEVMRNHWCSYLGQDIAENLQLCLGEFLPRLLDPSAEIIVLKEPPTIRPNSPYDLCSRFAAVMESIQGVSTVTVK
# Outline: as §1
smiles,measurement,setting,value
N#Cc1ccc(Cl)cc1NC(=O)CCl,log2 ratio of Biotin-Ahx-Ub-VS probe labelling,USP19,-0.121
same,log2 ratio of Biotin-Ahx-Ub-VS probe labelling,USP22,0.184
same,log2 ratio of Biotin-Ahx-Ub-VS probe labelling,USP24,-0.83
same,log2 ratio of Biotin-Ahx-Ub-VS probe labelling,USP25,-0.912
same,log2 ratio of Biotin-Ahx-Ub-VS probe labelling,USP28,-1.49 (active)
